Compound activity: PubChem, University of Kansas High Throughput Screening Laboratory
Pf apPOL inh = Pf-apPOL DNA polymerase inhibition; Recombinant Pf-apPOL, molecular beacon fluorescence, 1.5 h; actives 0.25% (n = 210,000); inhibition, % at 10 µM
mHTT CaM bind = inhibitors of human mutant huntingtin-calmodulin interaction; P42858; inhibition, % at 15 µM; AlphaScreen His-mHTT/GST-CaM binding, luminescence; actives 3.6% (n = 190,000);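 also: 0% = both proteins with DMSO and 100% = one protein alone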
Starred values were filed as active, the others as inactive; i = inactive; . = not tested or not shown; ! = not confirmed by another sample. Compounds with a hit are over-represented: about 3.5% of the library has one in this group of screens. Rule as the data show it: active = inhibition above about 50%; inactive = the rest.

SMILES	Pf apPOL inh	mHTT CaM bind
Cc1cc(-c2cc(-c3cc(Br)cs3)nc(N)n2)ccc1Cl	-4	.
CCCCNC(=O)C1c2cc(OC)c(OC)cc2C(=O)N(C)C1c1cccs1 (stereo unspecified)	7	2
Cc1cc(NC(=O)c2cc(Cl)ccc2Cl)n(C(C)C)n1	-4	-13
CCCn1cc2c3c(cccc31)CN(C(=O)Nc1cc(OC)ccc1OC)CC2	-1	73*
O=C(CN1CCOCC1)Nc1ccc(-c2nc3cc(NC(=O)CN4CCOCC4)ccc3o2)cc1	-3	4
Cc1ccc(C2C3=C(CC(c4ccco4)CC3=O)NC3=C2C(=O)c2ccccc23)cc1 (stereo unspecified)	-9	20
O=C1c2ccccc2C(=O)c2c1oc1c3c(ccc21)OCN(C1CCCCC1)C3	27	84*
CNC(=O)CN1c2ccccc2C(C)(C)C12C=Cc1cc([N+](=O)[O-])ccc1O2 (stereo unspecified)	-4	96*
CC1CCN(S(=O)(=O)c2ccc(F)c(C(=O)NC3CCCC(C)C3C)c2)CC1 (stereo unspecified)	1	-5
COc1ccc2c(C)cc(Sc3nnnn3-c3ccccc3)nc2c1	-3	-16
COc1ccc(/C=C2\CCC3=C2OC(N)=C(C#N)C3c2ccc(OC)cc2)cc1 (stereo unspecified)	-10	63*
COc1ccc(OC)c(S(=O)(=O)NCCC2CCN(C(=O)c3ccccc3)CC2)c1	1	63*
CCn1cc2c3c(cccc31)CN(C(=O)COc1ccc(F)cc1)CC2	-6	74*
O=C(Nc1ccc2nsnc2c1)NC1CC1	-3	0
COc1ccc(-c2csc(Nc3ccc(O)cc3)n2)cc1OC	-4	71*
Oc1oc(-c2ccc(Cl)cc2)nc1C=Nc1ccc(Br)cn1	-4	-3
Cc1ccnc(NC(=O)Nc2ccc(F)cc2)c1	-8	-1
COc1cccc(CNC(=O)N2CCC3(CC2)Nc2cc(F)ccc2-n2cccc23)c1	3	44
CCOc1ccc(-n2nnnc2SC(C)C(=O)Nc2nccs2)cc1 (stereo unspecified)	3	-1
C(=C\c1ccccc1)/C1=Nc2ccccc2NC(c2ccccc2)C1 (stereo unspecified)	-5	81*
CCOc1ccc(CCNC(=O)Cn2nnc(-c3ccc(OC)cc3)n2)cc1OCC	-5	76*
COc1cc(/C=C2/C(=O)N(c3cccc(Cl)c3)N=C2C)c([N+](=O)[O-])cc1OC	1	62*
COc1ccc(NC(=O)CSc2nccn2C)cc1	4	-2
CCCCNC(=O)CC1CCN(C(=O)c2cc(OC)c(OC)c(OC)c2)CC1	-6	4
CCC1=NN(C(=O)c2ccccc2O)C(O)(c2ccc(Br)cc2)C1 (stereo unspecified)	-2	91*
SMILES	Pf apPOL inh	mHTT CaM bind
CCOc1ccc(C(=O)NC2CC(O)C(CO)C2)cc1OCC (stereo unspecified)	-7	-2
CCCCN(CC)C(=O)Cc1ccccc1OC	-7	-4
Cn1c(N2CCC(C(=O)NCc3ccccn3)CC2)cc(=O)n(C)c1=O	1	70*
COc1ccc(NC(=O)CN2CCC3(CC2)N=C(c2ccc(C)cc2)C(=O)N3)cc1OC	-2	39
CCN1CCC2(CC1)N=C(c1ccc(C)cc1)CC(c1cccc(OC)c1O)N2 (stereo unspecified)	-3	10
COCCN1COc2ccc3c(c2C1)OC(=Cc1ccc(OC)c(OC)c1)C3=O	-15	15
CCn1cnc2ccc(-c3noc(Cc4c[nH]c5ccccc45)n3)cc21	-5	99*
O=C1c2[nH]nc(-c3ccc(Cl)cc3)c2C(c2ccc([N+](=O)[O-])cc2)N1c1ccccn1 (stereo unspecified)	-1	89*
CC1(C)C(C=C(Cl)Cl)C1C(=O)Nc1ccc(S(N)(=O)=O)cc1 (stereo unspecified)	-3	2
Clc1ccc(Nc2nc(-c3cccnc3)cs2)cc1	-3	0
CCC(=O)Nc1ccc(NC(=O)COc2cccc(C)c2)cc1	-3	-2
CCOc1ccc(C(c2c(C)[nH][nH]c2=O)c2c(C)[nH][nH]c2=O)cc1	3	12
CC1=CC(=O)C=C(C)C1=NOC(=O)/C=C/c1ccccc1	0	100*
O=C(c1ccc(Cl)cc1)N1N=C(c2ccccc2)CC1(O)C(F)(F)F (stereo unspecified)	-10	54*
CCOc1cc2c(c([N+](=O)[O-])c1)NC(c1cccc([N+](=O)[O-])c1)C1CC=CC21 (stereo unspecified)	3	41
Cn1cccc1C1CC(c2ccc(F)cc2)=NN1C(=O)CN1CCCCC1 (stereo unspecified)	-4	70*
COc1cc(C)c(S(=O)(=O)NCc2ccccn2)cc1C	-1	2
CC(C)CCN1CCCC(c2nc(-c3cnccn3)n[nH]2)C1 (stereo unspecified)	4	34
O=C(NC(Nc1ccccc1)C(Cl)(Cl)Cl)c1cccc(Cl)c1 (stereo unspecified)	-1	23
O=c1oc2ccc(Cl)cc2nc1C=C(O)c1cccs1	-4	13
O=C1OC(c2cc([N+](=O)[O-])ccc2Cl)=N/C1=C\C(Cl)=C\c1ccccc1	3	13
O=C(Nc1ccc(Cl)c(C(F)(F)F)c1)C(NS(=O)(=O)c1cccs1)c1ccccc1 (stereo unspecified)	-8	100*
COc1ccccc1CC(=O)N1CCc2c(c(-c3nc(Cc4ccccc4)no3)nn2C)C1	-2	25
N=c1c(C(=O)NCCc2ccccc2)cc2c(=O)n3ccccc3nc2n1Cc1ccco1	-17	52*
O=C1CC(c2ccccc2)CC2=C1C(c1ccc(C(F)(F)F)cc1)Nc1ccccc1N2 (stereo unspecified)	-2	86*
SMILES	Pf apPOL inh	mHTT CaM bind
Cc1ccc(NC(=O)CSc2nc3c(c(=O)n2-c2ccc(F)cc2)SCC3)cc1Cl	-1	0
COc1ccc(NCc2ccccn2)cc1	-5	.
O=C(CN1C(=O)C(c2ccc(F)cc2)=NC12CCCC2)Nc1ccc(Cl)cc1	-7	11
Cc1ccc2nc(-c3ccc(N=Cc4ccccc4O)cc3)sc2c1	-1	.
O=C(CCCOc1ccccc1)Nc1ccc(Br)cc1F	1	-19
CCCNC(=O)c1cnn2c(C)c(Cc3ccc(F)cc3)c(C)nc12	-4	-1
CC(C)(C)NS(=O)(=O)Nc1ccccc1[N+](=O)[O-]	0	4
O=C(CCc1ccccc1)N1N=C(c2ccc(Cl)cc2)CC1(O)C(F)(F)F (stereo unspecified)	-13	-8
COc1cc(C(c2c[nH]c3ccccc23)c2c[nH]c3ccccc23)ccc1O	6	100*
COc1ccc(-c2n[nH]c3c2C(c2ccc(OC)c(OC)c2)N(c2ccccc2)C3=O)cc1 (stereo unspecified)	-4	19
COc1ccc(-c2ccc(/C=C/c3cc(C(F)(F)F)[nH]c(=O)n3)o2)c([N+](=O)[O-])c1	-3	24
Brc1ccc(C2C3=C(Nc4ncnn42)c2ccccc2OC3c2ccccc2)cc1 (stereo unspecified)	.	0
Nc1ccccc1Nc1c([N+](=O)[O-])c(=O)oc2ccccc12	0	71*
CC(=O)N1CCN(c2ccc(NC(=O)c3cccc(OCc4ccccc4)c3)cc2)CC1	-10	8
CC(C)c1nc2c(c(=O)n1CC(=O)Nc1ccccc1F)CCN(Cc1ccccc1)C2	-1	9
CCN(CCCNC(=O)Cc1cn(C)c2ccccc12)c1ccccc1	-2	53*
COc1ccccc1-n1c(CSc2ccccc2[N+](=O)[O-])n[nH]c1=S	1	.
CCn1c(C2CCN(C(=O)c3ccc(C(C)C)cc3)C2)nc2cccnc21 (stereo unspecified)	-6	8
Cc1c(Cl)cccc1NC(=O)C1CCCN(c2ccc(-n3cccn3)nn2)C1 (stereo unspecified)	-7	-14
Cc1csc(-c2nnc(NC(=O)COc3ccccc3F)o2)c1	-22	17
O=S(=O)(c1ccccc1)c1csc(S(=O)(=O)N(Cc2ccccn2)Cc2ccccn2)c1	0	.
